According to the supplement of paper PMC10981050:
“And” between values parts separate entries of the source, which are not always exact repeats. Equal values may be shown once. Where a name gives a salt, the structure may show the parent alone.

Assays:
Test in all cases: cell viability relative to vehicle control; higher = less cytotoxic
Settings in all cases: 10 µM
K562 = tested on: K562
In short: (§1)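 CRISPR-edited SRSF2 P95 mutant and isogenic wild-type clones of four leukaemia lines were screened against Selleck bioactive, kinase and epigenetic probe libraries, with identity-inconsistent compounds removed. Compounds were acoustically dispensed into 384-well plates at a single 10 µM dose, with 2000 cells in 50 µL medium per well. After 48 h, supernatant was removed and CellTiter-Glo luminescence was read. Viability was expressed as percent of the on-plate DMSO vehicle control, analysed in Genedata Screener.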

MARIMO = tested on: MARIMO
In short: as §1

MOLM14 = tested on: MOLM14
In short: as §1

OCI-AML2 = tested on: OCI-AML2
In short: as §1

SMILES | cell viability (K562; SRSF2 genotype: SRSF2 P95H/wt) | cell viability (K562; SRSF2 genotype: SRSF2 wt/wt) [%] | cell viability (MARIMO; SRSF2 genotype: SRSF2 P95H/wt) [%] | cell viability (MARIMO; SRSF2 genotype: SRSF2 wt/wt) [%] | cell viability (MOLM14; SRSF2 genotype: SRSF2 P95H/wt) [%] | cell viability (MOLM14; SRSF2 genotype: SRSF2 wt/wt) [%] | cell viability (OCI-AML2; SRSF2 genotype: P95H/wt) [%] | cell viability (OCI-AML2; SRSF2 genotype: wt/wt) [%]
O=C(c1cc(Cc2n[nH]c(=O)c3ccccc23)ccc1F)N1CCN(C(=O)C2CC2)CC1 | 92.6% and 101% | 97.2 | 84 | 96.1 | 59.4 | 31 | 44.6 | 58
CS(=O)(=O)Nc1ccc([N+](=O)[O-])cc1Oc1ccccc1 [Nimesulide] | 105% and 109% | 99.8 | 102 | 108 | 109 | 103 | 101 | 110
COc1c(C)cnc(Cn2cnc3c(Cl)nc(N)nc32)c1C | 21.6% and 31% | 29.2 | 32.7 | 25.9 | 2.67 | 2.88 | 18.4 | 22.2
CC(CCC(=O)NCCS(=O)(=O)O)C1CCC2C3C(O)CC4CC(O)CCC4(C)C3CCC12C (configuration not stated) [Sodium Tauroursodeoxycholate (TUDC)] | 91.6% and 88.5% | 89.8 | 94 | 103 | 91.7 | 91.2 | 90.3 | 89.4
COc1cc2nccc(Oc3ccc(NC(=O)Nc4cc(C)on4)c(Cl)c3)c2cc1OC [Tivozanib (AV-951)] | 11.4% and 16.2% | 21.9 | 56.2 | 61.4 | 11.3 | 10.3 | 26.1 | 29.9
Nc1nc2n[nH]nc2c(=O)[nH]1 [Azaguanine-8] | 85.3% and 81.8% | 82.5 | 76.2 | 68.1 | 82.7 | 86.6 | 70.9 | 54.6
CCS(=O)(=O)c1cccc(-c2cc(C(=O)NC3CCN(C)CC3)c(C)c3[nH]c4ncc(C)cc4c23)c1 | 29% and 32.2% | 21.9 | 11.9 | 7.33 | 2.91 | 2.2 | 4.55 | 11.1
CC(=N)NCc1cccc(CN)c1 | 103% and 97.3% | 91.8 | 96.3 | 100 | 95.6 | 97.8 | 95.4 | 101
O=C(O)/C=C/c1ccc(O)cc1 [p-Coumaric Acid] | 101% and 108% | 110 | 108 | 110 | 107 | 107 | 109 | 103
COC(=O)[C@]12CCC(C)(C)C[C@H]1[C@H]1C(=O)C=C3[C@@]4(C)C=C(C#N)C(=O)C(C)(C)[C@@H]4CC[C@@]3(C)[C@]1(C)CC2 [Bardoxolone Methyl] | 2.03% and 0.75% | 1.02 | 0.23 | 0.28 | 0.15 | 0.13 | 0.19 | 0.13
CN(C)CC[C@H](CSc1ccccc1)Nc1ccc(S(=O)(=O)NC(=O)c2ccc(N3CCN(Cc4ccccc4-c4ccc(Cl)cc4)CC3)cc2)cc1[N+](=O)[O-] | 49.5% and 28.1% | 72.7 | 0.46 | 1.66 | 0.15 | 2 | 0.19 | 3.31
N#CC1(c2ccc(NC(=O)c3cccnc3NCc3ccncc3)cc2)CCCC1 [Apatinib mesylate] | 79.4% and 87.5% | 81.8 | 77.7 | 86.2 | 45.8 | 42.6 | 68.4 | 62.5
CN1CCN(C(=O)C=Cc2ccc([N+](=O)[O-])o2)CC1 | 43.9% and 54.3% | 65.3 | 65 | 72.4 | 40.7 | 35.7 | 24.7 | 42.6
CC1=CC(=O)[C@@H]2C[C@H]1C2(C)C [(-)-Verbenone] | 105% and 102% | 96.3 | 92.5 | 98.8 | 90.8 | 95.7 | 87.2 | 96.3
O=C1NC(=O)C(c2cnc3ccccn23)=C1c1cn2c3c(cc(F)cc13)CN(C(=O)N1CCCCC1)CC2 | 56.1% and 43.4% | 71.5 | 94.4 | 103 | 86.8 | 79.5 | 118 | 119
NC(=O)c1[nH]cnc1N [4-Amino-5-imidazolecarboxamide] | 101% and 104% | 105 | 101 | 107 | 99.1 | 108 | 97.3 | 108
Cc1cc(C)c2c(c1)[C@@H](N(Cc1cc(C(F)(F)F)cc(C(F)(F)F)c1)c1nnn(C)n1)CCCN2C[C@H]1CC[C@H](C(=O)O)CC1 | 89% and 90.3% | 90.1 | 104 | 114 | 95.4 | 98.7 | 101 | 116

SMILES | cell viability (K562; SRSF2 genotype: SRSF2 P95H/wt) | cell viability (K562; SRSF2 genotype: SRSF2 wt/wt) [%] | cell viability (MARIMO; SRSF2 genotype: SRSF2 P95H/wt) [%] | cell viability (MARIMO; SRSF2 genotype: SRSF2 wt/wt) [%] | cell viability (MOLM14; SRSF2 genotype: SRSF2 P95H/wt) [%] | cell viability (MOLM14; SRSF2 genotype: SRSF2 wt/wt) [%] | cell viability (OCI-AML2; SRSF2 genotype: P95H/wt) [%] | cell viability (OCI-AML2; SRSF2 genotype: wt/wt) [%]
C[C@@]1(C(=O)Nc2ccc(F)nc2)CCCN1c1nc(Nc2cc(C3CC3)n[nH]2)c2cccn2n1 | 61.4% and 72.2% | 63.7 | 38.7 | 33.2 | 7.43 | 9.62 | 7.63 | 19.3
COc1ccc(-c2cc(=O)c3c(OC)c(OC)c(OC)c(OC)c3o2)cc1 [Tangeretin (Tangeritin)] | 95.5% and 98.4% | 103 | 91.7 | 90.8 | 96 | 102 | 82.9 | 88.1
CCC(=O)O[C@]1(C(=O)SCF)[C@H](C)C[C@H]2[C@@H]3C[C@H](F)C4=CC(=O)C=C[C@]4(C)[C@@]3(F)[C@@H](O)C[C@@]21C [Fluticasone propionate (Flonase, Veramyst)] | 92.7% and 86.5% | 88 | 87.8 | 99 | 85.3 | 83.2 | 86.7 | 108
Cc1cc(O)c2c(c1)C(=O)c1cccc(O)c1C2=O [Chrysophanic acid (Chrysophanol)] | 100% and 95.6% | 100 | 96.9 | 95.8 | 114 | 106 | 89.2 | 83
CCN(C(=O)c1c(O)c2c(Cl)cccc2n(C)c1=O)c1ccccc1 | 98.8% and 96.5% | 96.4 | 92.4 | 99.1 | 84.1 | 93.4 | 87.9 | 99.8
Cc1c(-c2ccc(O)cc2)n(Cc2ccc(OCCN3CCCCCC3)cc2)c2ccc(O)cc12 [Bazedoxifene HCl] | 1.11% and 0.75% | 0.96 | 17.3 | 27.5 | 0.32 | 0.46 | 0.41 | 0.44
CC/C(=C(\c1ccc(O)cc1)c1ccc(OCCN(C)C)cc1)c1ccccc1 [4-Hydroxytamoxifen] | 27.4% and 32.6% | 28 | 55.8 | 53.5 | 32.9 | 27.8 | 22.6 | 39.5
CC(C)(C)NC(=O)[C@H]1CC[C@H]2[C@@H]3CC[C@H]4NC(=O)C=C[C@]4(C)[C@H]3CC[C@]12C [Finasteride] | 103% and 99% | 97.5 | 94.3 | 105 | 101 | 102 | 99.7 | 106
COc1ccc(S(=O)(=O)Nc2cc(-c3c(O)ccc4ccccc34)c(O)c3ccccc23)cc1 | 7.52% and 4.96% | 34.5 | 0.33 | 0.36 | 0.32 | 0.34 | 0.37 | 0.35
CCCCCC1=C(C)CCC1=O [Dihydrojasmone] | 105% | 108 | 101 | 106 | 107 | 105 | 106 | 115
Cc1ccc(C(=O)c2cc(O)c(O)c([N+](=O)[O-])c2)cc1 [Tolcapone] | 107% and 113% | 112 | 109 | 111 | 106 | 109 | 113 | 97.3
CC(C(=O)O)c1cccc(Oc2ccccc2)c1 (configuration not stated) [Fenoprofen calcium] | 90.9% and 83.7% | 86.4 | 88.2 | 92.5 | 89.5 | 90.7 | 84.1 | 87.5
O=C(Nc1ccc(-c2ccnc(Nc3ccc(N4CCOCC4)cc3)n2)cc1)C1CCCN1 (configuration not stated) | 89.5% and 97.2% | 89.5 | 72.2 | 73.5 | 35.5 | 22.4 | 43.1 | 39.2
O=C(O)c1ccco1 [2-Furoic acid] | 95.7% and 95.1% | 103 | 95.9 | 108 | 98.5 | 101 | 97.5 | 102
C=C1C(=O)O[C@@H]2C[C@@]3(C)CCCC(=C)[C@@H]3C[C@H]12 [Isoalantolactone] | 27.5% and 44.2% | 40.2 | 23 | 25.4 | 12 | 16.1 | 1.8 | 6.98
Cc1ccc(S(=O)(=O)n2c(N)nc3ccccc32)cc1 | 95.4% and 101% | 97.9 | 102 | 104 | 102 | 104 | 98.3 | 97.2
CC1(C)C=Cc2cc(-c3coc4cc(O)ccc4c3=O)ccc2O1 [Corylin] | 78.5% and 85.9% | 85.4 | 70.9 | 69.7 | 97 | 97.4 | 56.4 | 60.8
